In all, about 2,300 compounds went through this assay and about 1,000 (43%) were called active.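 Rule for the calls: active = compounds inhibiting the enzyme by at least 50% at 15 µM in any one of the replicates; inactive = the rest.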 So high a share suggests a set chosen from earlier hits. Only a sample is shown.

Fatty acid synthase (Homo sapiens), sequence (P49327 whole entry, looked up, the tested form may be a part): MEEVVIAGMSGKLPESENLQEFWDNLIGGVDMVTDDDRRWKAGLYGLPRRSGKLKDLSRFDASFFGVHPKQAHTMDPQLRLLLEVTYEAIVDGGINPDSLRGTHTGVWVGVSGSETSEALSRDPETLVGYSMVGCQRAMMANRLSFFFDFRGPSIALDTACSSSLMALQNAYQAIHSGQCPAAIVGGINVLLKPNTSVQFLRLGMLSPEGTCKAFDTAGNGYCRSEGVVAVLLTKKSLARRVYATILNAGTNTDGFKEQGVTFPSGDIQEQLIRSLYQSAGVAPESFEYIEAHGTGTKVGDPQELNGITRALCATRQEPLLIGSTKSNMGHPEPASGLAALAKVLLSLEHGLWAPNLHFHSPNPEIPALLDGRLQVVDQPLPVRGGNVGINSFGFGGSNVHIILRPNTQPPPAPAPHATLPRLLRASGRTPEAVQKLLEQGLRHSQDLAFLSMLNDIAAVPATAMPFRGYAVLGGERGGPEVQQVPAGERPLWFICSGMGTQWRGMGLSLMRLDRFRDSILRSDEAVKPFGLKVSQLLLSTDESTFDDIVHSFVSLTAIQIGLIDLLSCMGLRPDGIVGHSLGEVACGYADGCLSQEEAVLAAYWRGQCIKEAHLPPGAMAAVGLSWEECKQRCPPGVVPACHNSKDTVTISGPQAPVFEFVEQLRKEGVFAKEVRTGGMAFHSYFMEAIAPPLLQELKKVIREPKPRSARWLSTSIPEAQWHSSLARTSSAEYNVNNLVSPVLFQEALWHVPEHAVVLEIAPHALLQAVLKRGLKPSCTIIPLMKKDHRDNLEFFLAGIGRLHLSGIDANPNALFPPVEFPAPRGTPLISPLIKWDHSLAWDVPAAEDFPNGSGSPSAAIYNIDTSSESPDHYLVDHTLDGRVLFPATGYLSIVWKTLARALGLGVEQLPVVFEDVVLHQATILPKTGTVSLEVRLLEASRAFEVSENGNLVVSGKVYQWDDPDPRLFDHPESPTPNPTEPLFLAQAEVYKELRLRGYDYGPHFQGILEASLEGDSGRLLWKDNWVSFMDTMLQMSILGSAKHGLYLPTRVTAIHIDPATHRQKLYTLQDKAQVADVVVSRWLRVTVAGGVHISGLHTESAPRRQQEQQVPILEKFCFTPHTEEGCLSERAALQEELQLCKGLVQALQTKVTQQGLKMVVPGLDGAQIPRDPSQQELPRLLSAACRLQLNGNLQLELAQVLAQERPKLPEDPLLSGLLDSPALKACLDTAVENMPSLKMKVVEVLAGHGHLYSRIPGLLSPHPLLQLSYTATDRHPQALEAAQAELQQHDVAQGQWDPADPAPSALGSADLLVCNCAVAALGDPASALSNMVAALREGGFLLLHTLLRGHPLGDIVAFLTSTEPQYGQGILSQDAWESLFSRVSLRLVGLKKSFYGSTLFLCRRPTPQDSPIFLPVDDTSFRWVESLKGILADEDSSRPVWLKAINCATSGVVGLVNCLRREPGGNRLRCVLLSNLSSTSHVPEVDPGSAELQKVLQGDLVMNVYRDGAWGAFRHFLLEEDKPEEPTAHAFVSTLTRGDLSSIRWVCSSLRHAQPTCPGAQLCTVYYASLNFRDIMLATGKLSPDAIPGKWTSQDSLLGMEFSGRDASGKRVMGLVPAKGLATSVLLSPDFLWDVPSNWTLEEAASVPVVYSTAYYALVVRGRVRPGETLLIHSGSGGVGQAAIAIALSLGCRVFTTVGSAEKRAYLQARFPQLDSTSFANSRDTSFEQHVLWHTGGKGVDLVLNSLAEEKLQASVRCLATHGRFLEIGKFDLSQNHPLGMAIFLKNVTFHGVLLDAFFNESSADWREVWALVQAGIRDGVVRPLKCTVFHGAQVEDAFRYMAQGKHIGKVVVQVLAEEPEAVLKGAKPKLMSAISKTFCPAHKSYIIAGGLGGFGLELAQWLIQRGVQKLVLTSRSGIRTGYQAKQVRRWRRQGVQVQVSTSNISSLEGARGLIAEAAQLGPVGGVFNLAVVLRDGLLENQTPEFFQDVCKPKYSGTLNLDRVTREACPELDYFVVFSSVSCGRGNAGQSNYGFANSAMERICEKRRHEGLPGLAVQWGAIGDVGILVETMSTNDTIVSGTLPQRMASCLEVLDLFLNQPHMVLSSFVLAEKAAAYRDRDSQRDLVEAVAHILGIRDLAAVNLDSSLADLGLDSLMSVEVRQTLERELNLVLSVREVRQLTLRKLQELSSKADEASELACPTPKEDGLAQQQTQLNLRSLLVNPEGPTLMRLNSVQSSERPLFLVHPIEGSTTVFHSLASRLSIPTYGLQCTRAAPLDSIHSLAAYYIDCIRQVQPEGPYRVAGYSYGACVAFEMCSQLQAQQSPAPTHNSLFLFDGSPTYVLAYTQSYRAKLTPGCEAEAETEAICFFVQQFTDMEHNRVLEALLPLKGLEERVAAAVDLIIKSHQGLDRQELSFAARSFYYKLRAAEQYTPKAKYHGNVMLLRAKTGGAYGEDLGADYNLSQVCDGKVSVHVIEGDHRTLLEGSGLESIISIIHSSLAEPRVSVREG

The experiment concerns the target Fatty acid synthase (Homo sapiens) (UniProt P49327). The experiment can be described thus: FAS thioesterase domain inhibitors, confirmation, biochemical, fluorescence intensity, single concentration (AID 624325).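 Note: 0% = enzyme with DMSO only and 100% = wells lacking enzyme.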 Particulars: recombinant FAS-TE, OMFH fluorogenic substrate, at 15 µM, stronger effect = higher value.
With `C[C@@]12C(=O)N(c3cccc(Br)c3)C(=O)N1[C@H](c1ccc(Cl)cc1)[C@@H]1C(=O)N(C3CCCCC3)C(=O)[C@@H]12`, the inhibition is 54% (active). Next, `C/C(=N\Nc1nc(N2CCOCC2)nc(N2CCOCC2)n1)c1ccc([N+](=O)[O-])cc1`: 41.8% (active); `O=C(CC(c1ccccc1)c1ccccc1)NCC(O)c1ccc([N+](=O)[O-])cc1` (configuration not stated): 55.1% (active); `O=C(N/N=C/c1cc([N+](=O)[O-])ccc1O)/C(=C\c1cccs1)NC(=O)c1ccccc1`: 42.4% (active). As for `O=C(Nc1cccc(Cl)c1)c1cc([N+](=O)[O-])ccc1N1CCN(CCO)CC1`, the inhibition is 66.5% (active).

Take `O=S(=O)(c1ccc(F)cc1)n1ccc(-c2cnc(-c3ccccc3)s2)n1`: the inhibition is 14.5% (inactive). Take `COc1ccc([N+](=O)[O-])cc1NC(=O)c1ccc(N(Cc2ccccc2C)S(C)(=O)=O)cc1`: the inhibition was 39.2% (active). With `CCCc1cc(-c2nc(-c3ccc(C)cc3)cs2)ccn1`, the inhibition was 46.9% (inactive). For the compound `CC(C)(C)NC(=O)NC(=O)COC(=O)Cc1ccc(Cl)cc1Cl`, the inhibition is 68.1% (active). Consider `Cc1ccc2c(c1)-c1c(ssc1=S)C(C)(C)N2C(=O)CN1C(=O)c2ccccc2C1=O`, for which the inhibition was 2.45% (inactive). For `CCCCCOC(=O)c1ccc(N2C(=O)C3C4C=CC(C4)C3C2=O)cc1` (configuration not stated) the value was 51.4% (active); for `Cc1noc(C)c1NC(=O)Nc1cccc2c1O[C@H](CN(C)C(=O)Nc1ccccc1)[C@@H](C)CN([C@H](C)CO)C2=O`, 61.3% (active); for `O=C(NCCCCc1ccccc1)C1CC(c2ccc([N+](=O)[O-])cc2)=NO1` (configuration not stated), 59.7% (active). Take `CC(=O)c1ccc(S(=O)(=O)N2CCN(c3nc4c(C)c(C)ccc4cc3C#N)CC2)cc1`: the inhibition is 32.8% (inactive). Turning to `COc1ccc(CNC(=O)C[C@H]2C[C@H](C(=O)N3CCOCC3)[C@@]3(CCC4CCCC4)c4[nH]c5ccc(Cl)cc5c4CCN3C2=O)cc1OC`, the inhibition was 83.3% (active). Take `O=C(Nc1ccccc1)c1nnsc1S(=O)(=O)c1ccc(Cl)cc1`: the inhibition was 72.3% (active).

On to `CCN1C(=O)[C@H]2[C@@H](c3ccc(-c4ccc(F)cc4)cc3)N[C@@](Cc3ccccc3)(C(=O)OC)[C@H]2C1=O`, for which the inhibition is 43.4% (inactive). For `O=C(Nc1cccc(S(=O)(=O)Nc2ccc(Cl)cc2)c1)c1ccc2c(c1)OCCO2`, the inhibition was 37.6% (inactive).

In the case of `Fc1ccc(-n2c(Cc3ccccc3)nnc2SCc2nc(-c3ccc(Cl)cc3)no2)cc1`, the inhibition was 51.8% (active). Regarding `CCOC(=O)c1ccc(NC(=O)c2nc[nH]c2C(=O)N[C@@H](CCCCNC(=O)OC(C)(C)C)C(=O)OC(C)(C)C)cc1`, the inhibition is 57.3% (active).

As for `Cc1sc2nc(-c3ccccc3F)oc(=O)c2c1C`, the inhibition is 6.55% (inactive). Turning to `O=C(NCc1ccc2c(c1)OCO2)c1cc([N+](=O)[O-])ccc1N1CCOCC1`, the inhibition is 54% (active). On to `O=C(c1ccc2c(c1)N(Cc1ccc(F)cc1)C(=O)c1ccccc1S2(=O)=O)N1CCN(c2ccccn2)CC1`, for which the inhibition is 21.2% (inactive). Turning to `O=C(OC1CCOC1=O)c1ccc(-c2nc3ccccc3s2)s1` (configuration not stated), the inhibition is 35.3% (inactive). As to `O=C(NCc1ccco1)/C(=C\c1cccc([N+](=O)[O-])c1)NC(=O)c1ccco1`, the inhibition was 71.9% (active). Regarding `CCN(C(=O)CSc1ncnc2c1cnn2-c1ccccc1)C1CCS(=O)(=O)C1` (configuration not stated), the inhibition is 69.8% (active).

On to `O=C(c1ccc(Cl)c([N+](=O)[O-])c1)N1CCN(c2ccccc2)CC1`, for which the inhibition is 58.3% (active).

As to `Nc1c(-c2cccc(Cl)c2)cnn1-c1cccc([N+](=O)[O-])c1`, the inhibition is 48.9% (active). Consider `O=C(Nc1cccc([N+](=O)[O-])c1)N1CCc2ccccc2C1`, for which the inhibition is 65.8% (active). Turning to `COc1ccc([N+](=O)[O-])cc1NC(=O)CC1SC(=Nc2cccc(C)c2C)N(/N=C(\C)c2ccc(C)cc2)C1=O` (configuration not stated), the inhibition was 25.8% (inactive).

For the compound `COc1ccc(C2=NN(C(=O)CSc3nc(=O)n4ccc(C)cc4n3)C(c3ccc(C)cc3)C2)cc1` (configuration not stated), the inhibition is 46% (active).

As to `CCCN1Cc2cccc(C(=O)Nc3ccc(S(=O)(=O)N4CCCCCC4)cc3)c2C1=O`, the inhibition was 0.41% (inactive). Regarding `Cc1cc(C(=O)N/N=C/c2cc([N+](=O)[O-])cc(C)c2O)n[nH]1`, the inhibition is 72.6% (active). `O=C(Cc1ccc(Cl)c(Cl)c1)Nc1ccc(SC(F)F)cc1`: the inhibition is 37.6% (inactive). As for `Cc1ccc(S(=O)(=O)N2CC[C@H]3[C@@H](C2)C(=O)C[C@@H](c2ccccc2)N3S(=O)(=O)c2ccc(C)cc2)cc1`, the inhibition was 13.8% (inactive). For `O=C(Nc1ccccc1Cl)/C(Cl)=C(\Cl)S(=O)c1ccccc1` (configuration not stated) the value was 76.4% (active); for `Cc1cccc(-n2c(SCC(=O)Nc3cccc(S(=O)(=O)NC4=NCCCCC4)c3)nc3ccccc3c2=O)c1C`, 18.8% (inactive); for `COCCNC(=O)CCCn1c(=O)c2ccccc2n(Cc2cccc([N+](=O)[O-])c2)c1=O`, 37.5% (active). Consider `CCOc1ccc(Nc2nc(Cl)nc(N3CCN(c4ccc(OC)cc4)CC3)n2)cc1`, for which the inhibition is 12.5% (inactive). Next, `Cc1cc(C(=O)COc2ccccc2[N+](=O)[O-])c(C)n1-c1cccc(S(=O)(=O)N2CCOCC2)c1`: 21.2% (inactive); `CN(C)c1ccc(/C=C/C(=O)c2ccc(C(C)(C)C)cc2)cc1[N+](=O)[O-]`: 33% (inactive); `CCC(CC)COC(=O)C1=C(C)NC(=O)NC1c1ccc([N+](=O)[O-])cc1` (configuration not stated): 78.8% (active). Regarding `O=C1[C@H]2[C@@H](c3ccc(F)cc3)N3C(=O)N(c4ccc(C(F)(F)F)cc4)C(=O)[C@@]3(Cc3ccccc3)[C@H]2C(=O)N1C1CCCCC1`, the inhibition was 17.3% (inactive).

For `CC1(C)CC(=O)c2c(n(S(=O)(=O)c3ccccc3)c3ccc(NS(=O)(=O)c4ccccc4)cc23)C1`, the inhibition is 19.9% (inactive). On to `Oc1c(Cl)cc(Cl)c(Cl)c1Cc1c(O)c(Cl)cc(Cl)c1Cl`, for which the inhibition was 70.1% (active). Next, `O=C(Nc1ccc(N2C(=O)c3cccc4cccc(c34)C2=O)cc1)c1ccc(N2CCCCC2)c([N+](=O)[O-])c1`: 10.5% (inactive).

On to `COc1ccc([N+](=O)[O-])cc1N(CC(O)Cn1nnc2ccccc21)S(=O)(=O)c1ccc(C)cc1` (configuration not stated), for which the inhibition is 65.3% (active).

As usually defined, the inhibition is the drop in the measured response relative to a control, in per cent.

The values are drawn from PubChem BioAssay AID624325 (Sanford-Burnham Center for Chemical Genomics, 2012).
